Compound activity (PubChem)
NR3A LBD binder: modulators (binders) of human NR3A ligand-binding domain; hit rate 2.5% among 340,000; Tm shift relative to glycine control, % at 25 µM; NR3A LBD differential scanning fluorimetry, Tm shift; 0% = protein alone, 100% = glycine-bound protein;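 active = melting temperature shift of at least 10% of the positive control shift, at one fixed dose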
HGIII-sPLA2 inh: Blocks human group III sPLA2 activity | Q9NZ20 | QFRET BODIPY PC-A2 liposome hydrolysis, fluorescence | inhibition, % at 12.2 µM | hit rate 0.56% among 370,000 | AID 743126;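 active = inhibition above mean plus 3 SD of compounds lying within the high and low control bounds, cut at about 19% in these data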;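 also: 0% = median of test compound wells and 100% = no enzyme DMSO wells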
ADAM17 inh: inhibits human ADAM17. P78536. recombinant ADAM17, EDANS/DABCYL FRET peptide cleavage. inhibition, % at 6.95 µM. hit rate 0.83% among 370,000;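 active = inhibition above the mean of compounds lying between control limits plus 3 SD, set per campaign, cut at about 8.5% in these data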;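 also: 0% = DMSO-only wells as the low control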
Target sequence (P78536 215-824 limits assumed): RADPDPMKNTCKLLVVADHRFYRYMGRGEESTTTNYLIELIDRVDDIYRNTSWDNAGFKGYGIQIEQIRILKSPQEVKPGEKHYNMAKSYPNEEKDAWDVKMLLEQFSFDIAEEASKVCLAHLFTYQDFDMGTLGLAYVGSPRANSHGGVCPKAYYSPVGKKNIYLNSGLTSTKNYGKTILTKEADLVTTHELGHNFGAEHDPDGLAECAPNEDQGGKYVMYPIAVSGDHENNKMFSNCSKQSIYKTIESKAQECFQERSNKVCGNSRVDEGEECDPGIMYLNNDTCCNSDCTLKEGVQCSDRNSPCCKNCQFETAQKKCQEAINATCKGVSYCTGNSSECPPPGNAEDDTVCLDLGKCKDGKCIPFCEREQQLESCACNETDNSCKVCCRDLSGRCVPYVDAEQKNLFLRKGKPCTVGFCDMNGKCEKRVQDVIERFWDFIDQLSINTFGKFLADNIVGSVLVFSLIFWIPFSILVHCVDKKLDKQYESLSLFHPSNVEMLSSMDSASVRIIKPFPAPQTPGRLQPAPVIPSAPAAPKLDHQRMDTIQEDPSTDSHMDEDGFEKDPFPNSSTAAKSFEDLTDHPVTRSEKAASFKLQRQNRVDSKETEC
FAS-TE inh: FAS thioesterase (human) inhibition; inhibition, % at 15 µM; hit rate 0.67% among 360,000; recombinant FAS-TE, OMFH fluorogenic substrate, fluorescence endpoint;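 active = compounds whose normalised, plate-corrected inhibition of enzyme fluorescence in the single-dose primary screen is 50% or more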;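 also: 0% = DMSO with enzyme and 100% = substrate without enzyme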
ADAM10 inh: inhibitors of human ADAM10. O14672. recombinant ADAM10, EDANS/DABCYL FRET peptide cleavage, 3 h. inhibition, % at 7 µM. hit rate 0.62% among 370,000. AID 720582;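 active = inhibition above a per-campaign cutoff equal to the mean of compounds falling between control-based bounds plus 3 SD, cut at about 20% in these data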;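 also: 0% = DMSO wells while the 100% control is not disclosed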
* hit, by the source's call. Only some compounds are listed: those with a hit (about 4.3% of all), similar ones and a draw of the others.

How did CNC(C)C(=O)NC(C(=O)N1CCCC1C(=O)Nc1cccc2ncccc12)C(C)C (configuration not stated) do in these assays?
HGIII-sPLA2 inh: 2.6; ADAM17 inh: -4.3; ADAM10 inh: -1.2

How did CC(C)(C)CC(=O)Nc1cc2c3c(c1)CCN3C(=O)CC2 do in these assays?
NR3A LBD binder: -0.1; HGIII-sPLA2 inh: 0.4; ADAM17 inh: -2.9; FAS-TE inh: -9.6; ADAM10 inh: 9.5

How did CCCCCCCCCCNC(=O)C(=O)Nc1ccccn1 do in these assays?
NR3A LBD binder: 12.2*; FAS-TE inh: -2.5

What do the screens show for `Oc1ccc(Br)cc1-c1cc(-c2ccccc2Cl)[nH]n1`?
NR3A LBD binder: 23.4*; HGIII-sPLA2 inh: -2.1; ADAM17 inh: 0.8; FAS-TE inh: -6.2; ADAM10 inh: 6.8

Results for CCCCCCCCN1C(=O)[C@@H](CC(=O)NCC23CC4CC(CC(C4)C2)C3)C[C@@]2(C(=O)OC)C1=C[C@H](C1CCCC1)O[C@@H]2C ?
HGIII-sPLA2 inh: 10.1; ADAM17 inh: -4.9; ADAM10 inh: 1.3

How did O=c1cc(-c2ccc(O)cc2)oc2c([C@@H]3O[C@H](CO)[C@@H](O)[C@H](O)[C@H]3O)c(O)c([C@@H]3O[C@H](CO)[C@@H](O)[C@H](O)[C@H]3O)c(O)c12 do in these assays?
NR3A LBD binder: -1.8; HGIII-sPLA2 inh: 2.0; ADAM17 inh: -3.0; FAS-TE inh: -9.5; ADAM10 inh: -1.7

What do the screens show for `C[C@@H]1CC=C[C@@H]2[C@H]1C(=O)N(Cc1ccccc1)[C@H]2c1cccc(C#Cc2ccccc2)c1`?
NR3A LBD binder: -0.5; HGIII-sPLA2 inh: 2.1; ADAM17 inh: -6.3; FAS-TE inh: 16.6; ADAM10 inh: -11.7

Results for COc1cc([N+](=O)[O-])cc(/C=N/NC(=O)C(O)(c2ccccc2)c2ccccc2)c1O ?
NR3A LBD binder: -6.1; HGIII-sPLA2 inh: -5.2; ADAM17 inh: 2.1; FAS-TE inh: 22.3; ADAM10 inh: 16.7

How did COC(=O)[C@]1(CNC(C)=O)CC(=O)N(C)[C@@H]1c1ccccc1 do in these assays?
HGIII-sPLA2 inh: -2.3; ADAM17 inh: -1.2; ADAM10 inh: -2.7

What do the screens show for `CSC1=Nc2ccccc2N=C(N2CCCC2)C1`?
HGIII-sPLA2 inh: -4.7; ADAM17 inh: 0.0; ADAM10 inh: -2.4

Results for Cc1ccc(C2=NN(C(=O)C3CCCO3)C(c3ccco3)C2)cc1 (configuration not stated) ?
NR3A LBD binder: -0.5; HGIII-sPLA2 inh: -5.8; ADAM17 inh: -1.8; FAS-TE inh: 1.1; ADAM10 inh: 6.4

What do the screens show for `CCCCOc1ccc(S(=O)(=O)N2CCCCC2)cc1`?
NR3A LBD binder: -2.0; HGIII-sPLA2 inh: -7.6; ADAM17 inh: -1.6; FAS-TE inh: 22.6; ADAM10 inh: 3.1

Results for NC(=O)c1cc(S(=O)(=O)Nc2ccccc2)cs1 ?
NR3A LBD binder: 0.5; HGIII-sPLA2 inh: 3.5; ADAM17 inh: -3.5; FAS-TE inh: -3.5; ADAM10 inh: 16.0

Results for CCCCCCn1c(-c2ccco2)nc2oc3cc(OC)ccc3c(=O)c2c1=O ?
NR3A LBD binder: 32.7*; HGIII-sPLA2 inh: -4.5; ADAM17 inh: -6.4; FAS-TE inh: 8.8; ADAM10 inh: -19.9

What do the screens show for `COc1ccccc1-c1cc(C(=O)N/N=C/c2ccc(C)s2)c2ccccc2n1`?
NR3A LBD binder: -6.3; HGIII-sPLA2 inh: -1.4; ADAM17 inh: -1.0; FAS-TE inh: 14.5; ADAM10 inh: 7.0

Results for COc1ccc(C2=NN(C(=O)c3cccc([N+](=O)[O-])c3)C(c3cccc([N+](=O)[O-])c3)C2)cc1 (configuration not stated) ?
NR3A LBD binder: -1.1; HGIII-sPLA2 inh: 1.0; ADAM17 inh: -0.5; FAS-TE inh: 50.1*; ADAM10 inh: 5.2

How did Cn1c(SC/C=C/c2ccccc2)nnc1-c1cccnc1 do in these assays?
HGIII-sPLA2 inh: 9.8; ADAM17 inh: 1.4; ADAM10 inh: 3.2

How did COC(=O)CNC(c1ccccc1)c1cc(Br)ccc1NS(=O)(=O)c1ccc(C)cc1 (configuration not stated) do in these assays?
NR3A LBD binder: 16.0*; HGIII-sPLA2 inh: -2.0; ADAM17 inh: -1.1; FAS-TE inh: 27.3; ADAM10 inh: -5.3

What do the screens show for `Cc1cc(O)c(-c2cc(C(=O)NCc3ccc4c(c3)OCO4)[nH]n2)cc1C`?
NR3A LBD binder: -1.7; HGIII-sPLA2 inh: -1.6; ADAM17 inh: -1.4; FAS-TE inh: -11.8; ADAM10 inh: -5.7

Results for Cc1c(Cl)c([N+](=O)[O-])nn1CCCC(=O)Nc1cccc(O)c1 ?
NR3A LBD binder: 11.7*; HGIII-sPLA2 inh: -1.9; ADAM17 inh: -1.7; FAS-TE inh: 4.0; ADAM10 inh: -5.3

What do the screens show for `Cc1ccc(NC(=S)N/N=C/c2c(C)[nH]c3ccccc23)cc1`?
NR3A LBD binder: 22.4*; HGIII-sPLA2 inh: -9.5; ADAM17 inh: 1.4; FAS-TE inh: 11.0; ADAM10 inh: 3.5

Results for O=S(=O)(Nc1cccc(-c2ccc3nncn3n2)c1)c1ccccc1F ?
NR3A LBD binder: 12.8*; HGIII-sPLA2 inh: 5.6; ADAM17 inh: 0.5; FAS-TE inh: 0.4; ADAM10 inh: -12.4

Results for COc1ccc(/C=N/NC(=O)c2cc3c(ccc4ccccc43)o2)cc1OC ?
NR3A LBD binder: 20.1*; HGIII-sPLA2 inh: -6.3; ADAM17 inh: -56.9; FAS-TE inh: 2.8; ADAM10 inh: -218.7

Results for O=S(=O)(Nc1nc2ccccc2nc1Nc1ccc2c(c1)OCCO2)c1cccs1 ?
NR3A LBD binder: 13.4*; HGIII-sPLA2 inh: -56.9; ADAM17 inh: -4.9; FAS-TE inh: 2.0; ADAM10 inh: -6.1

Results for CCN(CC)Cc1ccc(OC)c(Cl)c1 ?
NR3A LBD binder: 13.9*; HGIII-sPLA2 inh: -1.1; ADAM17 inh: -1.2; FAS-TE inh: -7.2; ADAM10 inh: -1.9

What do the screens show for `COc1ccc(NC(=O)Cc2c(C)n(C(=O)c3ccc(Cl)cc3)c3ccc(OC)cc23)cc1`?
NR3A LBD binder: -19.2; HGIII-sPLA2 inh: -3.8; ADAM17 inh: -0.6; FAS-TE inh: 27.6; ADAM10 inh: -3.6

Results for Cc1ccc(C(=O)Nc2ccc(C(=O)N/N=C/c3c[nH]c4ccccc34)cc2)cc1 ?
NR3A LBD binder: 31.3*; HGIII-sPLA2 inh: -10.8; ADAM17 inh: -5.1; FAS-TE inh: 9.4; ADAM10 inh: -16.7

How did Cn1cnc([N+](=O)[O-])c1S(=O)(=O)Oc1cccc2ccccc12 do in these assays?
NR3A LBD binder: -1.0; HGIII-sPLA2 inh: 0.1; ADAM17 inh: 3.6; FAS-TE inh: 65.7*; ADAM10 inh: 1.9

What do the screens show for `COc1cc(/C=N/NC(N)=S)ccc1OCc1ccc(C)cc1`?
NR3A LBD binder: 25.5*; HGIII-sPLA2 inh: 18.3; ADAM17 inh: 3.9; FAS-TE inh: 3.0; ADAM10 inh: 0.8

How did CCc1ccc(CNC(=O)c2ccc(OC)c(OC3CCN(C(C)C)CC3)c2)nc1 do in these assays?
NR3A LBD binder: 13.1*; HGIII-sPLA2 inh: 5.8; ADAM17 inh: 0.3; FAS-TE inh: -2.6; ADAM10 inh: 7.9

How did CC(C)[C@H](NC(=O)CC1CCCC1)C(=O)N1CCC[C@H]1C(=O)NCCc1ccccc1Cl do in these assays?
HGIII-sPLA2 inh: -4.5; ADAM17 inh: -1.3; ADAM10 inh: -3.0
